From PubChem BioAssay (EPA / NIEHS)
Calls of active or inactive are those of the source. Rule for the calls: active = hit-call score of the fitted dose curve at least 0.9, where 1 is the maximum; inactive = score below 0.9.

Legend:
[1] = APR_HepG2_CellCycleArrest_24hr: Apredica 24-hour HepG2 Assay for Cell Cycle Arrest (AID 2282905); details: imaging, actives raise or lower the signal;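 note: cell cycle arrest scored as ratio of 2N to 4N nuclear DNA content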
Summary of the method: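 Compounds (0.39 to 200 uM, final DMSO 0.5% v/v) are applied to HepG2 cells for 24 hours; cells are then fixed, permeabilized and nuclei labeled with Hoechst 33342. Automated imaging measures DNA content, and activity is fitted in both directions against DMSO.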

[2] = APR_HepG2_StressKinase_1hr: Apredica 1-hour HepG2 Assay for Stress Kinase (AID 2282906); details: HepG2 stress kinase (phospho-c-Jun) imaging, actives raise or lower the signal
Summary of the method: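 High-content imaging of phospho-c-Jun immunostaining (with Hoechst nuclear identification) after a 1 h exposure of HepG2 cells to 10 concentrations from 0.39 to 200 uM, final DMSO 0.5%. Fitted bidirectionally against DMSO.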

[3] = APR_HepG2_NuclearSize_24hr: Apredica 24-hour HepG2 Assay for Nuclear Size (AID 2282907); details: high-content imaging, actives raise or lower the signal
Summary of the method: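 Nuclear size is measured by fluorescence high-content imaging of Hoechst-labelled HepG2 nuclei after 24 hr of treatment (0.39–200 uM, 0.5% DMSO). Cells are fixed in 3.7% formaldehyde before staining, and DMSO serves as the baseline for bidirectional curve fitting.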

[4] = APR_HepG2_CellLoss_24hr: Apredica 24-hour HepG2 Assay for Cell Loss (AID 2282908); details: high-content imaging;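 for AC50: fit in both directions so a hit may be cell loss or gain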
Summary of the method: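 Nuclear count serves as the viability measure: treated cells are fixed, permeabilized and labelled with Hoechst 33342, and six images per well are analysed to identify valid nuclei. Doses span 0.39–200 uM, and activity in either direction is scored against DMSO.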

[5] = APR_HepG2_MicrotubuleCSK_24hr: Apredica 24-hour HepG2 Assay for Microtubule CSK Stabilty (AID 2282909); details: HepG2 microtubule cytoskeleton imaging, actives raise or lower the signal
Summary of the method: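 Compounds were applied to HepG2 cells for 24 hours across 0.39–200 uM in duplicate, with final DMSO at 0.5% v/v. Fixed, permeabilized cells were labeled for alpha-tubulin and nuclei, and tubulin fluorescence was quantified by imaging, fitted bidirectionally against DMSO.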

[6] = APR_HepG2_MitoticArrest_24hr: Apredica 24-hour HepG2 Assay for Mitotic Arrest (AID 2282910); details: high-content imaging, actives raise or lower the signal
Summary of the method: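 HepG2, 24 hr dosing, 0.39–200 uM, 0.5% DMSO final. Formaldehyde-fixed, Triton-permeabilised, anti-phospho-histone H3 plus Hoechst. ArrayScan imaging at 20x; bidirectional fit vs DMSO baseline.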

[7] = APR_HepG2_MitoMembPot_24hr: Apredica 24-hour HepG2 Assay for Mitochondrial Membrane Potential (AID 2282911); details: imaging, actives raise or lower the signal
Summary of the method: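 Mitochondrial dye uptake (MitoTracker Red CMXRos, 250 nM, 30 min pre-fixation) in HepG2 after 24 hr compound exposure, 0.39–200 uM; ArrayScan images at 20x, activity fitted in both directions relative to DMSO.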

[8] = APR_HepG2_MitoMass_24hr: Apredica 24-hour HepG2 Assay for Mitochondrial Mass (AID 2282912); details: high-content imaging, actives raise or lower the signal
Summary of the method: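 After 24 hr of treatment at 0.39 to 200 uM, HepG2 cells take up 250 nM MitoTracker Red CMXRos for 30 min and are then fixed with 3.7% formaldehyde. Per-well images are quantified, and any change in either direction is scored against solvent.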

[9] = APR_HepG2_CellCycleArrest_72hr: Apredica 72-hour HepG2 Assay for Cell Cycle Arrest (AID 2282914); details: high-content imaging, actives raise or lower the signal
Summary of the method: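 Using multiplexed high-content imaging, HepG2 nuclei stained with Hoechst 33342 (2 ug/mL) were analysed for DNA content after fixation and permeabilization. Treatment lasted 72 hr across 0.39–200 uM in duplicate with final DMSO 0.5% v/v; DMSO served as negative control.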

[10] = APR_HepG2_p53Act_24hr: Apredica 24-hour HepG2 Assay for p53 Activation (AID 2282913); details: high-content imaging, actives raise or lower the signal;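 note: p53 protein immunofluorescence averaged per cell in HepG2 with Hoechst nuclei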
Summary of the method: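 Following 24 hr dosing of HepG2 at 0.39–200 uM, the cells undergo formaldehyde fixation, Triton permeabilization and multiplexed antibody labeling that includes p53 (Cy5). Signal from the imaging is referenced to DMSO solvent controls.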

Measured: AC50

COc1cc(Cl)c(OC)cc1Cl
not listed: [10]
inactive: all other assays above

O=c1n(Cl)c(=O)n(Cl)c(=O)n1Cl
not listed: [10]
inactive: all other assays above

CNC(=O)Oc1cccc2ccccc12
active: [4] 50.5 µM
not listed: [2] | [10]
inactive: all other assays above

O=C(Nc1ccccc1-c1ccc(Cl)cc1)c1cccnc1Cl
active: [7] 66.8 µM
not listed: [2]
inactive: all other assays above

N#Cc1c[nH]cc1-c1cccc2c1OC(F)(F)O2
inactive: [3] | [5] | [6] | [8]
active: [1] 26.9 µM | [4] 22.4 µM | [7] 53.6 µM | [9] 39.8 µM

CCCC(=NOCC)C1=C(O)CC(CC(C)SCC)CC1=O (stereo not drawn)
not listed: [2] | [10]
inactive: all other assays above

CC(C)Oc1cccc(NC(=O)c2ccccc2C(F)(F)F)c1
not listed: [2] | [10]
inactive: all other assays above

COC(=O)NS(=O)(=O)c1ccc(N)cc1
not listed: [2]
inactive: all other assays above

CC1(C)CON(Cc2ccccc2Cl)C1=O
not listed: [2] | [10]
inactive: all other assays above

CCOc1nc(F)cc2nc(S(=O)(=O)Nc3c(Cl)cccc3Cl)nn12
not listed: [2] | [10]
inactive: all other assays above

CC(C)(C)C(=O)C(Oc1ccc(Cl)cc1)n1cncn1 (stereo not drawn)
active: [9] 82.2 µM
not listed: [2]
inactive: all other assays above

COCC(C)N(C(=O)CCl)c1c(C)csc1C (stereo not drawn)
active: [1] 109 µM | [4] 115 µM
not listed: [2] | [10]
inactive: all other assays above

CSC(=O)c1c(C(F)F)nc(C(F)(F)F)c(C(=O)SC)c1CC(C)C
not listed: [2]
inactive: all other assays above

CCOP(=S)(OCC)Oc1nc(Cl)n(C(C)C)n1
not listed: [2] | [10]
inactive: all other assays above

COc1ccc(-c2ccccc2)cc1NNC(=O)OC(C)C
not listed: [2] | [10]
inactive: all other assays above

CCC(C)n1c(=O)[nH]c(C)c(Br)c1=O (stereo not drawn)
not listed: [2]
inactive: all other assays above

Nc1c(Cl)c(Cl)nc(C(=O)O)c1Cl
not listed: [2] | [10]
inactive: all other assays above

CN/C(=N\[N+](=O)[O-])NCc1cnc(Cl)s1
not listed: [2] | [10]
inactive: all other assays above

COc1cc(OC)nc(NC(=O)NS(=O)(=O)c2ncccc2OCC(F)(F)F)n1
not listed: [2] | [10]
inactive: all other assays above

Nc1cnn(-c2ccccc2)c(=O)c1Cl
not listed: [2] | [10]
inactive: all other assays above

O=C1C2CC=CCC2C(=O)N1SC(Cl)(Cl)Cl (stereo not drawn)
inactive: [7] | [8] | [9]
active: [1] 33.4 µM | [3] 59.3 µM | [4] 54.6 µM | [5] 24.1 µM | [6] 30.1 µM | [10] 28.5 µM

CC1(C)CCC(=Cc2ccc(Cl)cc2)C1(O)Cn1cncn1 (stereo not drawn)
active: [1] 117 µM
not listed: [2]
inactive: all other assays above

CN=C=S
active: [1] 69.2 µM | [9] 54.7 µM
not listed: [2] | [10]
inactive: all other assays above

CCNC(=O)NC(=O)C(C#N)=NOC
not listed: [2] | [10]
inactive: all other assays above

Cc1nc(N(C)C)nc(OC(=O)N(C)C)c1C
not listed: [2] | [10]
inactive: all other assays above

Cc1cc(C)nc(Nc2ccccc2)n1
active: [1] 43.7 µM | [7] 75.7 µM | [9] 61.8 µM
not listed: [2] | [10]
inactive: all other assays above

N#CN=C1SCCN1Cc1ccc(Cl)nc1
not listed: [2]
inactive: all other assays above

N#Cc1c(Cl)cccc1Cl
not listed: [2] | [10]
inactive: all other assays above

CCN(CC)C(=O)C(C)Oc1cccc2ccccc12 (stereo not drawn)
active: [9] 106 µM
not listed: [2]
inactive: all other assays above

Cc1ccc(N=CN(C)C=Nc2ccc(C)cc2C)c(C)c1
active: [4] 117 µM | [7] 44.7 µM
not listed: [2]
inactive: all other assays above

CCOc1cc(C(C)(C)C)ccc1C1COC(c2c(F)cccc2F)=N1 (stereo not drawn)
active: [7] 93.3 µM
not listed: [2] | [10]
inactive: all other assays above

CC(C)N1C(=O)N(c2ccccc2)CSC1=NC(C)(C)C
inactive: [3] | [7] | [8] | [9]
active: [1] 97.8 µM | [4] 115 µM | [5] 76.6 µM | [6] 114 µM

CCCN(CC)CC1COC2(CCC(C(C)(C)C)CC2)O1 (stereo not drawn)
active: [5] 100 µM
not listed: [2] | [10]
inactive: all other assays above

CCCCC(C#N)(Cn1cncn1)c1ccc(Cl)cc1 (stereo not drawn)
not listed: [2] | [10]
inactive: all other assays above

Cn1c(-c2ccccc2)cc(-c2ccccc2)[n+]1C
not listed: [2]
inactive: all other assays above

C=C(C)CN(CC)c1c([N+](=O)[O-])cc(C(F)(F)F)cc1[N+](=O)[O-]
not listed: [2] | [10]
inactive: all other assays above

COC(=O)NC(=S)Nc1ccccc1NC(=S)NC(=O)OC
active: [5] 28.6 µM | [7] 26 µM | [9] 100 µM
not listed: [2]
inactive: all other assays above

COC(=O)N(C(=O)N1CO[C@@]2(C(=O)OC)Cc3cc(Cl)ccc3C2=N1)c1ccc(OC(F)(F)F)cc1
not listed: [2] | [10]
inactive: all other assays above
